Where “and” joins values, the source holds several entries; their conditions need not be identical. Equal entries are not always repeated. Records with an inconclusive call do not appear. Calls of active or inactive are those of the source. Calls come from the whole dose curve; as a rule, active = well fitted curve in the direction sought with a large enough effect; inconclusive = small, poorly fitted or top-dose-only effect, or another doubt; inactive = no such curve, though single readings can be large; an effect the other way counts as inactive or inconclusive.
Legend:
[1] = qHTS of pediatric cancer cell lines to identify multiple opportunities for drug repurposing: Primary screen for OHS-50 cells (AID 1347103); note: nearly all actives have a fitted effect of over 40% in size; note: potency is the fitted concentration of half-maximal effect
In short: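 Cells (500-1,000/well) rested 5 h, then received compounds for 48 h; metabolically active cells were measured by CellTiter-Glo luminescence. Final concentrations spanned up to 46 µM (MIPE, 11-point) or 0.59 nM-46 µM (NPC, 8-point) in primary screens, 11-point in follow-ups.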

[2] = qHTS of pediatric cancer cell lines to identify multiple opportunities for drug repurposing: Primary screen for RD cells (AID 1347104); note: nearly all actives have a fitted effect of over 55% in size; note: potency is the fitted concentration of half-maximal effect
In short: (§1)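 Primary screen of approved and investigational compounds on cells in growth media at 37 degrees C, 5% CO2. MIPE set at 11-point and NPC set at 8-point dilutions; viability scored by ATP-based luminescence at 48 hours.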

[3] = qHTS of pediatric cancer cell lines to identify multiple opportunities for drug repurposing: Primary screen for control Hh wild type fibroblast cells (AID 1347106); note: nearly all actives have a fitted effect of over 55% in size; note: potency is the fitted concentration of half-maximal effect
In short: (§2)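 Viability after 48 h compound treatment at 37C, 500-1,000 cells/well, read as ATP luminescence with CellTiter-Glo. Primary screens used 11-point (MIPE, 0.78 nM-46 µM) or 8-point (NPC, 0.59 nM-46 µM) final concentrations; follow-up screens used 11-point dilutions.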

[4] = qHTS of pediatric cancer cell lines to identify multiple opportunities for drug repurposing: Primary screen for Rh41 cells (AID 1347108); note: nearly all actives have a fitted effect of over 70% in size; note: potency is the fitted concentration of half-maximal effect
In short: as §1

[5] = qHTS of pediatric cancer cell lines to identify multiple opportunities for drug repurposing: Primary screen for MG 63 (6-TG R) cells (AID 1347105); note: nearly all actives have a fitted effect of over 50% in size; note: potency is the fitted concentration of half-maximal effect
In short: as §1

[6] = qHTS of pediatric cancer cell lines to identify multiple opportunities for drug repurposing: Primary screen for Rh30 cells (AID 1347107); note: series mostly up to about 46 µM; nearly all actives have a fitted effect of over 75% in size
In short: as §2

[7] = qHTS of pediatric cancer cell lines to identify multiple opportunities for drug repurposing: Confirmatory screen for SK-N-MC cells (AID 1347111);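 note: cells exposed to compound for 48 h before the readout; nearly all actives have a fitted effect of over 70% in size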; note: potency is the fitted concentration of half-maximal effect
In short: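 SK-N-MC cells at 500-1,000 cells/well in growth media were pre-incubated 5 h, then exposed to compounds at 11-point dilutions for 48 h at 37 degrees C, 5% CO2. Viability was read as CellTiter-Glo luminescence.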

[8] = qHTS of pediatric cancer cell lines to identify multiple opportunities for drug repurposing: Confirmatory screen for BT-37 cells (AID 1347117); note: nearly all actives have a fitted effect of over 55% in size; note: potency is the fitted concentration of half-maximal effect
In short: as §2

[9] = qHTS of pediatric cancer cell lines to identify multiple opportunities for drug repurposing: Confirmatory screen for TC32 cells (AID 1347118); note: nearly all actives have a fitted effect of over 65% in size; note: potency is the fitted concentration of half-maximal effect
In short: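 TC32 cells, 500-1,000/well in growth medium, compound-treated 48 h at 37 °C; viability from CellTiter-Glo luminescence. Primary screen: MIPE 11-point (0.78 nM–46 µM final), NPC 8-point (0.59 nM–46 µM final); confirmatory at 11-point dilutions.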

[10] = qHTS of pediatric cancer cell lines to identify multiple opportunities for drug repurposing: Confirmatory screen for MG 63 (6-TG R) cells (AID 1347119); note: nearly all actives have a fitted effect of over 55% in size; note: potency is the fitted concentration of half-maximal effect
In short: as §2

[11] = qHTS of pediatric cancer cell lines to identify multiple opportunities for drug repurposing: Confirmatory screen for control Hh wild type fibroblast cells (AID 1347121); note: nearly all actives have a fitted effect of over 70% in size; note: potency is the fitted concentration of half-maximal effect
In short: as §2

[12] = qHTS of pediatric cancer cell lines to identify multiple opportunities for drug repurposing: Confirmatory screen for Rh41 cells (AID 1347123);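 note: 48 h compound exposure; nearly all actives have a fitted effect of over 60% in size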; note: potency is the fitted concentration of half-maximal effect
In short: as §2

[13] = qHTS of pediatric cancer cell lines to identify multiple opportunities for drug repurposing: Confirmatory screen for A673 cells (AID 1347110); note: nearly all actives have a fitted effect of over 65% in size; note: potency is the fitted concentration of half-maximal effect
In short: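 Cells plated at 500-1,000/well were treated five hours later with multi-point dilutions up to 46 µM final. After two days, CellTiter-Glo was added and luminescence read.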

[14] = qHTS of pediatric cancer cell lines to identify multiple opportunities for drug repurposing: Confirmatory screen for LAN-5 cells (AID 1347113); note: nearly all actives have a fitted effect of over 65% in size; note: potency is the fitted concentration of half-maximal effect
In short: as §2

[15] = qHTS of pediatric cancer cell lines to identify multiple opportunities for drug repurposing: Confirmatory screen for U-2 OS cells (AID 1347122); note: nearly all actives have a fitted effect of over 65% in size; note: potency is the fitted concentration of half-maximal effect
In short: as §2

[16] = qHTS of pediatric cancer cell lines to identify multiple opportunities for drug repurposing: Confirmatory screen for BT-12 cells (AID 1347112); note: nearly all actives have a fitted effect of over 55% in size; note: potency is the fitted concentration of half-maximal effect
In short: as §2

[17] = qHTS of pediatric cancer cell lines to identify multiple opportunities for drug repurposing: Confirmatory screen for NB-EBc1 cells (AID 1347115); note: nearly all actives have a fitted effect of over 45% in size; note: potency is the fitted concentration of half-maximal effect
In short: as §2

[18] = qHTS of pediatric cancer cell lines to identify multiple opportunities for drug repurposing: Confirmatory screen for SJ-GBM2 cells (AID 1347116); note: nearly all actives have a fitted effect of over 60% in size; note: potency is the fitted concentration of half-maximal effect
In short: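 Viability measured as metabolically active cells via CellTiter-Glo luminescence following 48 hours of compound exposure, 11-point dilutions in confirmatory testing. 500-1,000 cells/well plated 5 hours before dosing; controls were DMSO and 2.3 µM bortezomib.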

[19] = qHTS of pediatric cancer cell lines to identify multiple opportunities for drug repurposing: Confirmatory screen for NB1643 cells (AID 1347109); note: nearly all actives have a fitted effect of over 45% in size
In short: as §2

Measured: Potency

CC(C)C[C@H](NC(=O)[C@@H](O)[C@H](N)Cc1ccccc1)C(=O)O
active: [1] 19.3 µM | [2] 37.2 µM | [4] 23.5 µM
inactive: [3]

C#Cc1cccc(Nc2ncnc3cc(OCCOC)c(OCCOC)cc23)c1
active: [1] 19.3 µM and 6.92 µM | [7] 14.7 µM | [8] 5.85 µM | [9] 14.7 µM | [10] 16.5 µM | [12] 9.27 µM
inactive: [2] | [5] | [6] | [11]

COc1ccc(-c2ccc3c(N4CCOC[C@H]4C)nc(N4CCOC[C@H]4C)nc3n2)cc1CO
active: [1] 0.0544 µM | [2] 0.0372 µM | [5] 0.0187 µM | [13] 0.117 µM | [7] 0.827 µM | [14] 0.293 µM | [8] 0.233 µM | [9] 0.208 µM | [10] 0.0928 µM | [15] 0.329 µM | [12] 0.233 µM

CCc1ccc(CCOc2ccc(CC3SC(=O)NC3=O)cc2)nc1 (stereo not given)
inactive: [1] | [2] | [5] | [3] | [6] | [4]

CCCc1nc2c(C)cc(-c3nc4ccccc4n3C)cc2n1Cc1ccc(-c2ccccc2C(=O)O)cc1
inactive: [1] | [2] | [5] | [3] | [6]

NCCc1ccc(O)c(O)c1
inactive: [1] | [2] | [5] | [3] | [6] | [4]

CCOc1ccn(-c2ccc(F)cc2)c(=O)c1C(=O)Nc1ccc(Oc2ccnc(N)c2Cl)c(F)c1
inactive: [2] | [6] | [16] | [14] | [17] | [11] | [15]
active: [1] 19.3 µM | [13] 13.1 µM | [7] 9.27 µM | [18] 14.7 µM | [9] 7.37 µM | [10] 10.4 µM

CS(=O)(=O)c1ccc(C(=O)Nc2ccc(Cl)c(-c3ccccn3)c2)c(Cl)c1
active: [9] 4.65 µM
not listed: [4] | [5] | [6] | [7] | [12] | [19]
inactive: all other assays above

Cc1c(C)c2c(c(C)c1O)CCC(C)(COc1ccc(CC3SC(=O)NC3=O)cc1)O2 (stereo not given)
not listed: [10] | [15]
inactive: all other assays above

NNCCc1ccccc1
inactive: [1] | [2] | [5] | [3] | [6]

Cc1cn[nH]c1
active: [1] 0.611 µM
not listed: [2] | [4] | [10]
inactive: all other assays above

CNCc1ccc(-c2[nH]c3cc(F)cc4c3c2CCNC4=O)cc1
active: [13] 0.147 µM | [7] 6.57 µM | [9] 5.85 µM | [12] 16.5 µM
not listed: [2] | [6] | [8] | [10] | [17] | [19]
inactive: all other assays above

C1COC(NC(C2CC2)C2CC2)=N1
inactive: [1] | [2] | [5] | [3] | [4]

COc1ccc2c3n(c(=NC(=O)c4cccnc4)nc2c1OC)CCN3
inactive: [3]
active: [1] 0.968 µM | [2] 1.87 µM | [5] 2.35 µM | [4] 0.935 µM

Cc1n[nH]c(C)c1Cc1sc2c(c1C(=O)N1C[C@H](O)CO1)c(=O)n(C)c(=O)n2CC(C)C
inactive: [1] | [2] | [5] | [3] | [6]

Cc1cccc(-c2[nH]c(C(C)(C)C)nc2-c2ccc3nccnc3c2)n1
inactive: [5] | [3] | [6]
active: [1] 6.11 µM

CC(C)(N)C(=O)N[C@H](COCc1ccccc1)C(=O)N1CCC2(CC1)CN(S(C)(=O)=O)c1ccccc12
inactive: [3]
active: [1] 27.3 µM | [2] 26.4 µM

OC(CCN1CCCCC1)(c1ccccc1)C1CC2C=CC1C2 (stereo not given)
inactive: [1] | [2] | [5] | [3] | [6]

Cc1ccnc(NS(=O)(=O)c2ccc(NC(=O)Nc3ccc(S(=O)(=O)Nc4nccc(C)n4)cc3)cc2)n1
inactive: [1] | [2] | [5] | [3] | [6] | [4]

Cc1cc(Nc2nc(N[C@@H](C)c3ncc(F)cn3)ncc2Cl)n[nH]1
active: [1] 15.3 µM | [2] 16.6 µM | [5] 11.8 µM | [4] 9.35 µM
inactive: [3] | [6]

CC1(C)Cc2c(-c3ccccc3)c(-c3ccc(Cl)cc3)c(CC(=O)O)n2C1
inactive: [3]

COc1cc2nccc(Oc3ccc(NC(=O)NC4CC4)c(Cl)c3)c2cc1C(N)=O
inactive: [6] | [17] | [18] | [11]
active: [2] 14.8 µM | [4] 5.9 µM | [7] 26.1 µM | [9] 14.7 µM | [12] 5.85 µM

Cc1cc(C=c2sc3nc4ccccc4n3c2=O)c(C)n1-c1ccccc1
inactive: [2] | [5] | [3]

CCCc1nn(C)c2c(=O)[nH]c(-c3cc(S(=O)(=O)N4CCN(C)CC4)ccc3OCC)nc12
inactive: [5] | [3] | [6]

Cc1c(CCOc2ccc(C(=O)O)cc2)c2cc(Cl)ccc2n1C(c1ccccc1)c1ccccc1
inactive: [5] | [3] | [4]

Cc1ccccc1C(C(=O)NC1CCCC1)N(C(=O)Cn1cnc2ccccc21)c1cccc(F)c1 (stereo not given)
inactive: [5] | [3] | [6]

Cc1csc(NC(=O)c2sc3nc4c(c(C(F)(F)F)c3c2N)CCC4)n1
inactive: [5]
active: [3] 2.64 µM

Cn1cnc2c(F)c(Nc3ccc(Br)cc3Cl)c(C(=O)NOCCO)cc21
active: [4] 14.8 µM | [15] 16.5 µM
not listed: [2] | [5] | [6] | [8] | [10] | [18] | [19]
inactive: all other assays above

COc1ccc(-c2ccc3c(N4CCOCC4)nc(N4C[C@@H](C)O[C@@H](C)C4)nc3n2)cc1CO
active: [1] 0.217 µM | [5] 0.187 µM | [4] 0.743 µM | [13] 0.293 µM | [16] 5.22 µM | [18] 1.47 µM | [15] 1.65 µM | [12] 0.657 µM

CC1(C)CNc2cc(NC(=O)c3cccnc3NCc3ccncc3)ccc21
inactive: [2] | [3]

Cc1ccc(-n2nc(C(C)(C)C)cc2NC(=O)Nc2ccc(OCCN3CCOCC3)c3ccccc23)cc1
inactive: [3] | [6] | [4]
active: [2] 26.4 µM

NC(=O)c1ccc(-c2nc(-c3ccc4c(c3)OCCO4)c(-c3ccccn3)[nH]2)cc1
inactive: [2] | [5] | [3]

Cc1ccc(NC(=O)c2cccc(C(C)(C)C#N)c2)cc1Nc1ccc2ncn(C)c(=O)c2c1
inactive: [5] | [3]
active: [2] 1.18 µM

Cc1cc2c(F)c(Oc3ncnn4cc(OC[C@@H](C)O)c(C)c34)ccc2[nH]1
active: [1] 30.6 µM
inactive: [3]

C[C@H](NC(=O)Cc1cc(F)cc(F)c1)C(=O)N[C@@H]1C(=O)N(C)c2ccccc2-c2ccccc21
active: [2] 16.6 µM | [5] 11.8 µM | [4] 14.8 µM
inactive: [3]

N#CC[C@H](C1CCCC1)n1cc(-c2ncnc3[nH]ccc23)cn1
inactive: [3]

COc1c(Cl)cc2c([nH]c3cnccc32)c1NC(=O)c1cccnc1C
inactive: [3] | [6]

COc1ccccc1[C@H](c1cccc2ccccc12)[C@@](C)(C#N)C(=O)N1CCC(c2cccc(C(F)(F)F)c2)CC1
active: [1] 1.09 µM | [4] 5.9 µM
inactive: [3]

CC(=O)NC(C)c1ccc(Oc2ccc(OC(C)C)cc2)cc1 (stereo not given)
active: [1] 21.7 µM
inactive: [3]

O=c1[nH]c(-c2ccc(C(F)(F)F)cc2)nc2c1CSCC2
inactive: [3]

CCOC(=O)N[C@@H]1CC[C@@H]2[C@@H](C1)C[C@H]1C(=O)O[C@H](C)[C@H]1[C@@H]2C=Cc1ccc(-c2cccc(F)c2)cn1
inactive: [5] | [3]

CCc1cncnc1N1CCN(Cc2nc3ccc(C(F)(F)F)cc3[nH]2)CC1
active: [1] 15.3 µM
inactive: [3]

COCCNCCCn1c(C(=O)CF)c(-c2ccc(C)cc2)c2c(N)ncnc21
inactive: [2] | [3]

CCC(C)N(C)C(=O)c1cc2ccccc2c(-c2ccccc2Cl)n1 (stereo not given)
inactive: [2] | [5] | [3] | [6]

COCC(=O)NCC=Cc1ccc2ncnc(Nc3ccc(Oc4ccc(C)nc4)c(C)c3)c2c1
active: [1] 19.3 µM | [13] 23.3 µM | [14] 42.7 µM | [17] 30.2 µM | [8] 24 µM | [9] 26.9 µM | [10] 38 µM | [11] 42.7 µM | [12] 18.5 µM
inactive: [5] | [3] | [18]

CCCn1c(=O)c2[nH]c(C34CC5CC3C[C@@H](C5)C4)nc2n(CCC)c1=O
inactive: [3]

c1ccc(-c2nn3c(c2-c2ccnc4cc(OCCN5CCOCC5)ccc24)CCC3)nc1
inactive: [2] | [5] | [3]

Source: PubChem BioAssay (NCATS)
